Hits are enriched below; roughly 1.3% of the tested compounds scored in any of these assays.
MCL1 BIM primary: inhibitors of human MCL1 binding to BIM-BH3 peptide; Q07820; GST-MCL1 / FITC-Bim-BH3 fluorescence polarization; inhibition, % at 10.9 µM; 320,000 compounds, 0.68% hits; AID 2057;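 active = inhibition above the mean inhibition of all tested compounds plus 3 SD, set per campaign, cut at about 40% in these data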;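 also: 0% = DMSO wells and 100% = unlabeled Bim-BH3 peptide control; higher means more loss of mP so more displacement of Bim peptide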
Keap1 Nrf2 FP: inhibitors of human Keap1-Nrf2 protein-protein interaction; Q14145; Keap1 Kelch-Nrf2 peptide fluorescence polarization, 1536-well; inhibition, % at 9.4 µM; 340,000 compounds, 0.15% hits; in the data active = inhibition above about 12%;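 also: human Keap1 Kelch domain with fluorescein labeled Nrf2 9mer peptide probe; 0% = neutral control wells and 100% = peptide positive control; higher means more block of Keap1 binding to Nrf2 peptide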
C-LANA FP: KSHV C-LANA DNA binding inhibition | inhibition, % at 9 µM | 340,000 compounds, 0.078% hits | MBP-C-LANA/FAM-LBS DNA binding, fluorescence polarization | AID 504423;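 active = highest replicate inhibition at or above 60% at 9 µM, even if other replicates fall short; inactive = all replicates below 60% inhibition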;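 also: 0% = neutral control wells and 100% = 4 µM acridine orange control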
eLon inh: E. coli protease La inhibition; P0A9M0; purified E. coli Lon protease, fluorescence polarization; inhibition, % at 7.94 µM; 360,000 compounds, 0.42% hits; in the data active = inhibition above about 13%, passing the limit was not always enough;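 also: 0% = enzyme with probe and DMSO and 100% = no enzyme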
Target sequence (P0A9M0 whole entry, looked up): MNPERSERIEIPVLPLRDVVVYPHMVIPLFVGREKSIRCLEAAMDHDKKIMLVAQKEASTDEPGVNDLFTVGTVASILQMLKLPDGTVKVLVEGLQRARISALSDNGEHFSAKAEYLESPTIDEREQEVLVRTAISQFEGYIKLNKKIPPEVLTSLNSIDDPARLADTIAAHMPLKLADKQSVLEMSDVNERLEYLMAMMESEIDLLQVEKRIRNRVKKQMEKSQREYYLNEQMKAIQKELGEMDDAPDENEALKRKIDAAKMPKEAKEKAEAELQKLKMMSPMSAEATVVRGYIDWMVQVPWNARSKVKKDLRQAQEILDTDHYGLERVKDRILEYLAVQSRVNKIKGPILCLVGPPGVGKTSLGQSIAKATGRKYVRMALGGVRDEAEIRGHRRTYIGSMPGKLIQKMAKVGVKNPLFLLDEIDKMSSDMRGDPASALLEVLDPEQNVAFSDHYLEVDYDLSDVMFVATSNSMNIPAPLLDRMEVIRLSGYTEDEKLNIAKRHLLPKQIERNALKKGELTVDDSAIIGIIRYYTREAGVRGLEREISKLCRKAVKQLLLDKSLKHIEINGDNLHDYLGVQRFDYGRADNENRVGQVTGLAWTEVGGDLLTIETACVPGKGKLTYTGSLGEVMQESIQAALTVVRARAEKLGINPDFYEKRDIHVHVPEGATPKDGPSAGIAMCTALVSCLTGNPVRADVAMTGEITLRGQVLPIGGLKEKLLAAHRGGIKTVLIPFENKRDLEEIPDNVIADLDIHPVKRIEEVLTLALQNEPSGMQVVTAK
Bcl-xL primary: inhibitors of human Bcl-xL; Q07817; 320,000 compounds, 0.7% hits; inhibition, % at 10.9 µM; AID 2129; GST-Bcl-xL / FITC-Bim BH3 peptide fluorescence polarization;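 active = inhibition above the mean of all tested compounds plus 3 SD, cutoff set per campaign, cut at about 30% in these data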;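 also: 0% = DMSO wells and 100% = unlabeled Bim-BH3 peptide competitor; inhibitors lower millipolarization by displacing the labeled peptide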
GLD-1 TGE inh: GLD-1-TGE RNA interaction inhibition (C. elegans). Q17339. purified GLD-1 + fluorescein TGE RNA, fluorescence polarization. inhibition, % at 5.96 µM. 320,000 compounds, 0.44% hits. AID 2280;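 active = percent inhibition above a per-plate cutoff, the plate mean of test compounds plus 3 SD, cut at about 30% in these data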;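 also: 0% = DMSO wells with GLD-1 and probe and 100% = wells lacking GLD-1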
GLD-1 TGE cf: GLD-1 TGE RNA interaction inhibition, confirmation; shares compounds with GLD-1 TGE inh; GLD-1/FL-TGE RNA fluorescence polarization, biochemical; inhibition, % at 5.96 µM; 550 compounds, 10% hits; AID 2459;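 active = average inhibition across triplicates above the hit cutoff set in the primary screen, cut at about 32% in these data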;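 also: 0% = GLD-1 with RNA probe and DMSO and 100% = wells lacking GLD-1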
Active calls of the source: *; nt = no result given.

SMILES	MCL1 BIM primary	Keap1 Nrf2 FP	C-LANA FP	eLon inh	Bcl-xL primary	GLD-1 TGE inh	GLD-1 TGE cf
CC1(C)Cc2c(C#N)c(N)sc(=S)c2CO1	43*	3	9	2	40*	31*	12
COc1ccc(-c2[nH]ncc2/C=N\NC(=O)c2ccc(Br)o2)cc1OC	-10	1	-2	2	0	-3	nt
CCOC(=O)C1CCN(C(=O)c2ccc3c(c2)NC(=O)/C(=C\c2ccc(C)cc2)S3)CC1	42*	-2	3	-6	37*	35*	19
Nc1c(Cl)ncnc1N/N=C/c1ccc2ccccc2n1	15	7	9	14	17	32*	-6
COc1ccc(-c2noc(CNC(=O)c3ccoc3C)n2)cc1OC	2	2	1	1	-1	-6	nt
C/C(=N\NC(=O)CNC(=O)c1ccccc1F)c1ccco1	2	0	1	1	-6	-7	nt
NC(=O)c1cc(S(=O)(=O)N2CC=C(c3ccccc3)CC2)cs1	7	-2	1	11	3	1	nt
CC(=O)Nc1ccc(S(=O)(=O)Nc2nc3ccccc3nc2Nc2cccc(O)c2)cc1	6	-4	1	5	8	-7	nt
COc1ccc(CCN2C(=O)CCC3=C2CCCC3=O)cc1OC	nt	nt	nt	2	nt	nt	nt
CCOc1ccc(S(=O)(=O)Nc2nc3ccc(OC)cc3s2)cc1	0	0	0	-19	3	39*	-2
CC1CC(C)CN(C(=S)Nc2ccc(SC(F)F)cc2)C1 (stereo unspecified)	0	-5	1	10	3	43*	4
CCN(CC)CCNc1cc(C)c(C#N)c2nc3ccccc3n12	35	-4	2	-26	33*	32*	5
C=CCn1c(CCNC(=O)c2cccs2)nnc1SCC(=O)c1ccc(Cl)cc1	-1	1	-2	-1	-2	86*	8
CC1(c2ccc(Cl)cc2)NC(=O)CS1 (stereo unspecified)	18	-5	1	0	2	5	nt
CCc1ccc(NC(=O)C2CCCN(S(=O)(=O)c3cnc[nH]3)C2)cc1 (stereo unspecified)	7	-3	0	-3	2	61*	-1
CN1CCN(C2=C(NS(=O)(=O)c3cccs3)C(=O)c3ccccc3C2=O)CC1	-2	3	1	-4	4	3	nt
COc1ccc(C(=O)NC(=S)Nc2ccc(CN3CCOCC3)cc2)cc1	5	4	-1	-13	6	64*	3
CC(C)CCn1c(Cl)nc2c1c(=O)n(C)c(=O)n2C	3	-2	-1	3	7	31*	-2
O=c1c2cccc(Cl)c2nc2n1Cc1ccccc1-2	19	-5	1	-4	11	42*	1
Cc1ccc(-c2csc(N3CCN(CCCn4c(C(F)(F)F)nc5ccccc54)CC3)n2)cc1	1	-3	0	-5	3	40*	-1
CCN1CCN(C(=O)C(C)Nc2cc(Cl)c(OC)cc2OC)CC1 (stereo unspecified)	48*	-7	4	10	53*	36*	26
C[C@@H](NC(=O)c1ncn2c1c(=O)[nH]c1ccc(Br)cc12)c1ccccc1	nt	nt	nt	-5	nt	nt	nt
CC(=O)[C@@H]1[C@@H]2C(=O)N(C3CCCCC3)C(=O)[C@@H]2C2c3ccccc3C=CN21 (stereo partly specified)	24	nt	nt	nt	30	32*	37*
CC(C)CCN(C(=O)CCCSc1nc2ccccc2[nH]1)c1c(N)n(Cc2ccccc2)c(=O)[nH]c1=O	27	0	5	20	26	47*	65*
COc1ccc2c(c1OC)C(CC(C)=O)N1CCc3cc4c(cc3C1C2=O)OCO4 (stereo unspecified)	nt	nt	nt	-10	nt	nt	nt
SMILES	MCL1 BIM primary	Keap1 Nrf2 FP	C-LANA FP	eLon inh	Bcl-xL primary	GLD-1 TGE inh	GLD-1 TGE cf
N#CC1=C(N)C2=CCCC[C@H]2[C@H](c2ccc(Br)cc2)C1(C#N)C#N	38	-6	6	7	40*	37*	1
CN1C(=O)C(=O)/C(=C(/O)c2ccc(Br)cc2)C1c1ccc(F)cc1 (stereo unspecified)	0	5	1	-1	11	5	nt
O=C1CCC[C@@H]2C[C@@]3(C[C@@H]4CCN1[C@H]24)Nc1cc(Cl)c(Cl)cc1NC3=NCc1ccccc1	nt	-8	0	-1	nt	nt	nt
COc1ccc2nc(N3CCC(O)CC3)c(C#N)cc2c1	38	5	4	0	42*	37*	31*
Cc1c(S(=O)(=O)c2ccccn2)c(N)n(Cc2ccccc2Cl)c1C	26	-4	1	-22	21	11	nt
COc1cccc(C(O)c2nc(-c3cc(F)cc(F)c3)cs2)c1 (stereo unspecified)	nt	nt	nt	3	nt	nt	nt
CCOc1cc(CNCc2cccs2)cc(Br)c1OCC	-6	-4	-2	6	-1	37*	6
Cn1c(=O)c2sccc2n(Cc2ccccc2)c1=O	2	-2	1	-1	3	6	nt
COc1ccc(-c2oc3c(c2-c2cnc(OC)nc2)C(O)CC3)cc1 (stereo unspecified)	nt	nt	nt	2	nt	nt	nt
CCOC(=O)C1=C(Cc2ccc(Cl)cc2)C(=O)c2ccccc2C1=O	37	1	-1	9	25	33*	5
COc1ccc(S(=O)(=O)C(C#N)c2nc3ccccc3nc2N2CCCC(C)C2)cc1 (stereo unspecified)	41*	5	2	8	43*	33*	7
O=C(O)c1ccccc1C(=O)Nc1ccc(-c2csc(-c3ccccc3)n2)cc1	-4	-3	2	-1	-1	94*	-1
COc1ccc2cc(C#N)c(N3CCOCC3)nc2c1	5	-2	2	-11	8	-5	nt
Cc1cc(NCC(=O)Nc2ccc(C)c(S(=O)(=O)N3CCOCC3)c2)ccc1Br	nt	nt	nt	-13	nt	nt	nt
COCCn1c(=NC(=O)c2ccc(S(=O)(=O)N3CCCc4ccccc43)cc2)sc2cc(S(C)(=O)=O)ccc21	2	-3	-3	-4	4	32*	-8
COC(=O)CC1=C(C(=O)OC)C(c2ccncc2)C(C#N)=C(N)O1 (stereo unspecified)	2	0	2	0	10	5	nt
COc1ccccc1NC(=S)N(CCc1c(C)[nH]c2ccccc12)Cc1cccs1	-4	-3	-1	-9	-2	0	nt
CC(CCC(=O)NN)C1CCC2C3CCC4CC(O)CCC4(C)C3CCC12C (stereo unspecified)	nt	1	1	-1	nt	nt	nt

Screens as filed in PubChem BioAssay.
